# PubChem BioAssay (Tox21)
# Records with an inconclusive call do not appear. A number with no mark means an inactive call. Activity calls are given as the source filed them. Calls follow the shape of the full dose curve.
# Assay: p53 small molecule agonists, cell-based qHTS assay: qHTS cell viability counter screen (AID 1963581); also: nearly all actives have a fitted effect of over 45% in size
# Conditions: p53RE-bla HCT-116 viability, ATP luminescence, 16 h; series mostly up to 66 µM; activity change, negative = cytotoxicity: at the top concentration
# How it was run: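 Luminescence from CellTiter-Glo, reflecting ATP content, serves as the cytotoxicity measure; it is taken after the 2 h reporter substrate step in HCT-116 p53RE-bla cells dosed for 16 h at 37 C.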
# % is scaled to controls: 0 for no effect and ±100 for the full control effect; potency is read from the fitted curve at half-maximal effect.
SMILES,"activity change, negative = cytotoxicity",Potency
CC[N+](C)(CC)CCOC(=O)C1c2ccccc2Oc2ccccc21,-4.32% [at 30.3 µM],
C/C=C1/C(=O)C[C@H]2[C@@H]3CCC4=CC(=O)CC[C@]4(C)[C@H]3CC[C@]12C,12.4%,
O=C(NN1CCCC1)NS(=O)(=O)c1ccc(Cl)cc1,15.8% [at 30.3 µM],
CCCNCCC,0.839%,
O=C1CC[C@@H](C(=O)O)N1,-20% [at 30.3 µM],
C1C2OC2C2C1C1CC2C2OC12 (stereo not given),0.182%,
Cc1ccc(C#N)cc1,-0.0266%,
CC[C@@]1(c2ccccc2)NC(=O)N(C)C1=O,3.82% [at 30.3 µM],
CC[C@H]1O[C@]2(CC[C@@H]1C)C[C@@H]1C[C@@H](C/C=C(\C)C[C@@H](C)/C=C/C=C3\CO[C@@H]4[C@H](O)C(C)=C[C@@H](C(=O)O1)[C@]34O)O2,-3.03%,
O=CNc1ccccc1,1.49%,
FC(F)(Cl)C(F)(Cl)Cl,-2.75%,
CCN(C(=O)N(CC)c1ccccc1)c1ccccc1,-26%,
CCCCCC/C=C/C=O,10.2%,
CCCCCCCCCCO[C@@H]1O[C@H](CO)[C@@H](O)[C@H](O)[C@H]1O,8.58%,
CC(C)COC(=O)CCCCC(=O)OCC(C)C,6.13%,
CCOc1ccc(NC(=O)CC(C)=O)cc1,2.28%,
CCOC(=O)CC(=O)c1ccccc1,-7.2%,
NCCCC(N)(C(=O)O)C(F)F (stereo not given),-8.59% [at 30.3 µM],
Cc1ccccc1Br,-0.289%,
CCCCCCCCS(=O)(=O)O,0.775%,

SMILES,"activity change, negative = cytotoxicity",Potency
CCOC(=O)[C@@](C)(N)Cc1ccc(O)c(O)c1,-11.1% [at 30.3 µM],
CC1(C)SC(C)(C)SC(C)(C)S1,9.61%,
NCCCCCCNCCCCCCN,4.38%,
CCN(CC)CCNC(C(=O)OCCC(C)C)c1ccccc1 (stereo not given),-1.66% [at 30.3 µM],
Oc1cc2ccccc2c2ccccc12,,10.2 µM (active)
CCCCCCC(C)Nc1ccc(Nc2ccccc2)cc1 (stereo not given),-25.7%,
CCCCCCCCCCCCCOC(=O)CCSCCC(=O)OCCCCCCCCCCCCC,-3.06% [at 13.5 µM],
CC(C)(C)C(=O)CCc1ccc(Cl)cc1,-1.23%,
CC(C)COC(=O)COc1ccc(Cl)cc1Cl,-2.22%,
C=C(C)c1cccc(C(=C)C)c1,-0.607%,
CC(C)(C)C1CCCCC1=O (stereo not given),24.1%,
COC(=O)CC(=O)C(C)(C)C,2.6%,
CC(C)NCC(O)c1cc(O)cc(O)c1 (stereo not given),1.29% [at 30.3 µM],
O=C=NCC1CCCC(CN=C=O)C1 (stereo not given),10.1%,
NNc1nc(-c2ccccc2)cs1,2.08%,
O=Cc1cc(O)ccc1Br,14.5%,
Cc1ccc(C)c([N+](=O)[O-])c1,0%,
CCN(CC)C(=O)c1ccc(O)c(OC)c1,-8.27% [at 30.3 µM],
Cc1cccc(NC(=S)N(C)C)c1,-2.26%,
COc1ccc(OC)c(Cl)c1,-9.4%,
